Values joined by “and” are separate entries in the source; they are usually repeats but may differ in a detail not shown here. Equal values may be shown once. ± gives the standard deviation of the averaged measurements.
Tests used:
[1] = system: DLD1; assay: cell viability (CellTiter-Glo) relative to plate median (fraction of plate median); higher = more viable cells; details: 5 µM; treatment time 24 h; reporter: 7TFP
In short: (§1)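 Library compounds, at a final 5 µM, stayed on reporter cells for 24 h. The cells were colorectal cancer lines stably transduced with lentiviral TCF/Wnt firefly luciferase reporters, seeded in 384-well plates 24 h before dosing. Firefly luciferase or CellTiterGlo luminescence from parallel plates was normalised to the plate median in webcellHTS2 (additive, no log transformation), and two independent replicates were averaged.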

[2] = system: HCT116; assay: as above; details: 5 µM; treatment time 24 h; reporter: TCF4/Wnt
In short: as §1

[3] = system: SW480; assay: as above; details: 5 µM; treatment time 24 h; reporter: 7TFP
In short: as §1

[4] = system: DLD1; assay: TCF/Wnt firefly luciferase reporter signal relative to plate median (fraction of plate median); higher = higher Wnt reporter signal; details: 5 µM; treatment time 24 h; reporter: 7TFP
In short: as §1

[5] = system: SW480; assay: as above; details: 5 µM; treatment time 24 h; reporter: 7TFP
In short: as §1

| Compound | cell viability [1] | cell viability [2] | cell viability [3] | TCF/Wnt firefly luciferase reporter signal [4] | TCF/Wnt firefly luciferase reporter signal [5] |
| --- | --- | --- | --- | --- | --- |
| O=c1ccc2cc(O[C@@H]3O[C@H](CO)[C@@H](O)[C@H](O)[C@H]3O)c(O)cc2o1 | 1.04 | 0.922 and 0.995 | 0.965 and 0.998 | 1.23 and 1.08 | 1.09 and 1.19 |
| CCCCCCCCCCCCOC(=O)[C@H]1OC(=O)[C@H](O)[C@H]1C(=O)OO [Cinatrin C1] | 1.03 ± 0.11 | 1.02 ± 0.033 | 0.995 ± 0.035 | 0.905 ± 0.054 | 0.977 ± 0.033 |
| C=C[C@H]1CN2CC[C@H]1C[C@H]2[C@H](O)c1ccnc2ccccc12 | 1.03 ± 0.059 | 1.07 ± 0.042 | 1.01 ± 0.023 | 0.862 ± 0.061 | 0.981 ± 0.028 |
| CCCCCCCCCCCC[C@@H](O)[C@H]1CC[C@H]([C@H](O)CCCC[C@H](O)CCCCC[C@@H](O)CC2=CC(C)OC2=O)O1 (stereo not given in full) [annonacin] | 0.926 ± 0.076 | 0.933 ± 0.014 | 0.92 ± 0.092 | 0.987 ± 0.075 | 0.923 ± 0.018 |
| CC(C)=CCCC1(C)C=Cc2c(O)c3c(c(CC=C(C)C)c2O1)OC12C(=CC4CC1C(C)(C)OC2(C/C=C(/C)C(=O)O)C4O)C3=O (stereo not given) | 0.911 ± 0.11 | 0.979 ± 0.016 | 0.996 ± 0.1 | 0.848 ± 0.069 | 0.921 ± 0.054 |
| C=C[C@@H]1C2=CCOC(=O)C2=CO[C@H]1O[C@@H]1O[C@H](CO)[C@@H](O)[C@H](O)[C@H]1O | 0.971 ± 0.098 | 0.9495 ± 0.0078 | 1.03 | 0.923 ± 0.12 | 0.926 ± 0.034 |
| S=C=NCc1ccccc1 | 0.961 ± 0.053 | 0.928 ± 0.039 | 0.959 ± 0.012 | 0.748 ± 0.17 | 0.822 ± 0.071 |
| COc1cc([C@@H]2c3cc4c(cc3[C@H](OC(C)=O)[C@H]3COC(=O)[C@@H]23)OCO4)cc(OC)c1OC | 0.903 ± 0.098 | 0.904 ± 0.027 | 1.02 ± 0.028 | 0.693 ± 0.014 | 0.867 ± 0.092 |
| COC1C(O)C(O[C@H]2CC[C@]3(C=O)C4C(CC[C@]3(O)C2)[C@@]2(O)CC[C@H](C3=CC(=O)OC3)[C@@]2(C)C[C@H]4OC(C)=O)OC(C)C1OC(C)=O (stereo not given in full) | 0.929 ± 0.11 | 1.03 ± 0.083 | 0.941 ± 0.044 | 0.828 ± 0.042 | 0.83 ± 0.069 |
| N#C/C(=C\c1cccc(O)c1)C(=O)O [alpha-CYANO-3-HYDROXYCINNAMIC ACID] | 1.05 ± 0.028 | 1.01 ± 0.033 | 1.04 ± 0.028 | 1.15 ± 0.18 | 1.02 ± 0.014 |
| C[C@@H]1C(=O)O[C@H]2[C@H]1CC[C@@]1(C)C=CC(=O)[C@@]3(C)O[C@@]213 [EPOXY (4,5alpha)-4,5-DIHYDROSANTONIN] | 0.995 ± 0.064 | 1.17 ± 0.071 | 1 ± 0.023 | 0.966 ± 0.09 | 0.902 ± 0.042 |
| CNC(=O)ON=C(C)SC | 1.01 ± 0.021 | 0.928 ± 0.1 | 0.985 ± 0.035 | 0.98 ± 0.029 | 0.933 ± 0.058 |
| CCC1(CC)C(=O)C=CNC1=O | 0.965 ± 0.016 | 0.923 ± 0.025 | 0.926 ± 0.013 | 1.02 ± 0.09 | 1.07 ± 0.021 |
| Oc1cc(Cl)ccc1Oc1ccc(Cl)cc1Cl | 0.936 ± 0.078 | 0.913 ± 0.011 | 0.954 ± 0.021 | 0.983 ± 0.15 | 0.893 ± 0.021 |
| CC1=C(O)C(=O)C=C2C1=CC=C1[C@@]2(C)CC[C@@]2(C)[C@@H]3C[C@](C)(C(=O)O)CC[C@]3(C)CC[C@]12C | 0.801 ± 0.11 | 0.837 ± 0.065 | 1 ± 0.012 | 0.863 ± 0.083 | 0.787 ± 0.12 |
| CC(C)=CC1C(C(=O)OCc2cccc(Oc3ccccc3)c2)C1(C)C (stereo not given) | 0.971 ± 0.02 | 1.02 ± 0.037 | 0.985 ± 0.035 | 0.988 ± 0.1 | 0.979 ± 0.0042 |
| CN[C@@H]1[C@@H](O)[C@@H](O[C@@H]2[C@@H](O)[C@H](O[C@H]3O[C@H](CN)CC[C@H]3N)[C@@H](N)C[C@H]2N)OC[C@]1(C)O.CN[C@@H]1[C@@H](O)[C@@H](O[C@@H]2[C@@H](O)[C@H](O[C@H]3O[C@H]([C@@H](C)N)CC[C@H]3N)[C@@H](N)C[C@H]2N)OC[C@]1(C)O.CN[C@@H]1[C@@H](O)[C@@H](O[C@@H]2[C@@H](O)[C@H](O[C@H]3O[C@H]([C@@H](C)NC)CC[C@H]3N)[C@@H](N)C[C@H]2N)OC[C@]1(C)O | 1.06 ± 0.17 | 0.997 ± 0.089 | 1.03 ± 0.063 | 1.03 ± 0.028 | 1.04 ± 0.069 |

| Compound | cell viability [1] | cell viability [2] | cell viability [3] | TCF/Wnt firefly luciferase reporter signal [4] | TCF/Wnt firefly luciferase reporter signal [5] |
| --- | --- | --- | --- | --- | --- |
| C1CCc2nnnn2CC1 | 0.931 ± 0.05 | 1.05 ± 0.035 | 0.925 ± 0.052 | 0.963 ± 0.017 | 1.11 ± 0.042 |
| C=C[C@H]1CN2CC[C@H]1C[C@H]2[C@H](OC(=O)OCC)c1ccnc2ccc(OC)cc12 | 1.01 ± 0.06 | 0.911 ± 0.063 | 0.995 ± 0.035 | 0.956 ± 0.013 | 0.98 ± 0.1 |
| c1ccc2nc(N3CCNCC3)ccc2c1 | 0.9935 ± 0.0092 | 1.02 ± 0.081 | 0.974 ± 0.025 | 1.02 ± 0.15 | 0.932 ± 0.028 |
| CC(C)(C)NCC(O)c1cc(Cl)c(N)c(Cl)c1 (stereo not given) | 1.01 ± 0.024 | 1.03 ± 0.05 | 0.922 ± 0.012 | 0.97 ± 0.038 | 0.942 ± 0.0071 |
| CC[C@@]1(O)C[C@H](O)c2c(cc3c(c2O)C(=O)c2c(O)ccc(O)c2C3=O)[C@H]1C(=O)OC | 1.02 ± 0.067 | 1.05 ± 0.035 | 1.01 ± 0.03 | 1.08 ± 0.021 | 0.908 ± 0.12 |
| C=CC[C@]1(O)CC[C@H]2[C@@H]3CCC4=CC(=O)CCC4=C3C=C[C@@]21C | 1.11 ± 0.16 | 0.961 ± 0.052 | 0.963 ± 0.081 | 0.945 ± 0.078 | 0.9875 ± 0.00071 |
| c1cc2c(cc1[C@H]1OC[C@H]3[C@@H]1CO[C@H]3c1ccc3c(c1)OCO3)OCO2 | 1.03 ± 0.014 | 1.03 ± 0.13 | 0.952 ± 0.068 | 1.09 ± 0.064 | 0.932 ± 0.21 |
| C/C=C\C(=O)O[C@@H]1C[C@H]2O[C@@H]3C=C(C)C(=O)C[C@]3(C)[C@]1(C)[C@]21CO1 [Trichothecin] | 0.922 ± 0.018 | 0.807 ± 0.025 | 0.945 ± 0.023 | 0.733 ± 0.1 | 0.832 ± 0.067 |
| CN1C[C@H](CNC(=O)OCc2ccccc2)C[C@@H]2c3cccc4c3c(cn4C)C[C@H]21 | 1.03 ± 0.049 | 1.03 ± 0.069 | 1.09 ± 0.057 | 0.986 ± 0.049 | 1.01 ± 0.052 |
| CC(C)CC(N(C)C)C1(c2ccc(Cl)cc2)CCC1 (stereo not given) | 0.917 ± 0.072 | 0.924 ± 0.013 | 1.02 ± 0.042 | 0.991 ± 0.042 | 0.87 ± 0.073 |
| COc1ccc(C(CN(C)C)C2(O)CCCCC2)cc1 (stereo not given) | 1.06 ± 0.014 | 0.972 ± 0.035 | 1.03 ± 0.044 | 0.924 ± 0.069 | 0.907 ± 0.029 |
| C=C(C)[C@@H]1CC[C@]2(C(=O)O[C@@H]3O[C@H](CO[C@@H]4O[C@H](CO)[C@@H](O[C@@H]5O[C@@H](C)[C@H](O)[C@@H](O)[C@H]5O)[C@H](O)[C@H]4O)[C@@H](O)[C@H](O)[C@H]3O)CC[C@]3(C)[C@H](C[C@H]4OC(=O)C[C@@H](O)[C@]5(C)[C@@H]4[C@@]3(C)CC[C@H]5C(=C)C)[C@@H]12 [Chiisanoside (5)] | 0.873 ± 0.16 | 0.958 ± 0.074 | 0.945 ± 0.059 | 0.817 ± 0.059 | 0.948 ± 0.12 |
| [N-]=[N+]=CC(=O)OC[C@H](N)C(=O)O | 0.717 ± 0.18 | 0.887 ± 0.092 | 1.07 ± 0.028 | 0.977 ± 0.047 | 0.989 ± 0.044 |
| COc1cc2c(cc1OC)[C@@]13CCN4CC5=CCO[C@H]6CC(=O)N2[C@H]1[C@H]6[C@H]5C[C@H]43 | 1.06 ± 0.05 | 1 ± 0.097 | 1.04 ± 0.035 | 0.876 ± 0.096 | 0.974 ± 0.031 |
| NCCCNCCSP(=O)(O)O | 1.02 ± 0.14 | 1.08 ± 0.071 | 1.06 ± 0.021 | 1.1 ± 0.028 | 1.05 ± 0.035 |
| COc1ccc(O)c2c(=O)c3c(OC)cc4c(c3oc12)C1C=COC1O4 (stereo not given) | 1.06 ± 0.057 | 1.03 ± 0.057 | 1.02 ± 0.028 | 1.01 ± 0.11 | 0.999 ± 0.044 |

— the supplement of paper PMC6522484
